From PubChem BioAssay AID1159580 (chemical genetic matrix, 2015)
Values joined by “and” are separate entries in the source; they are usually repeats but may differ in a detail not shown here. Identical values can stand only once. Hit rate of the full screen: of about 5,500 compounds, about 2,000 (36%) were called active. Inconclusive results (about 18%) are left out. No stated cut-off is given here; in the data, active means normalized growth mostly below about 0.91 (no sharp cut-off); inconclusive means no clear call, values can overlap the other calls; inactive means mostly above about 0.92. This is one part of the list.

Experiment: chemical genetic growth profiling, strain panel (AID 1159580);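 further: tested at 20 µM; growth read once vehicle control cultures reached saturation at 30 °C; 1 = growth at the plate median or of vehicle wells; lower values mean less growth of the strain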
Details: S. cerevisiae deletion strains, growth OD

Measured: normalized growth

O=C(O)COc1cc(Cl)c(Cl)cc1Cl
inactive: locus YAL013W, strain DEP1, active compounds read low 1 | locus YAL021C, strain ccr4, active compounds read low 0.984 | locus YAL026C, strain drs2, active compounds read low 1 | locus YAL030W, strain snc1, active compounds read low 1.01 | locus YBL061C, strain skt5, active compounds read low 1 | locus YBR009C, strain hhf1, active compounds read low 1 | locus YBR021W, strain FUR4, active compounds read low 1.01 | locus YBR023C, strain chs3, active compounds read low 1 | locus YBR171W, strain sec66, active compounds read low 0.998 | locus YBR229C, strain ROT2, active compounds read low 1.01 | locus YBR231C, strain swc5, active compounds read low 1 | locus YBR279W, strain paf1, active compounds read low 1 | locus YCL011C, strain gbp2, active compounds read low 1 | locus YCL016C, strain dcc1, active compounds read low 0.988 | locus YCL029C, strain bik1, active compounds read low 1.02 | locus YCL061C, strain MRC1, active compounds read low 1 | locus YCL069W, strain vba3, active compounds read low 0.993 | locus YCR088W, strain abp1, active compounds read low 1 | locus YDL005C, strain med2, active compounds read low 0.995 | locus YDL035C, strain GPR1, active compounds read low 1.02 | locus YDL040C, strain nat1, active compounds read low 0.994 | locus YDL074C, strain BRE1, active compounds read low 1.01 | locus YDL101C, strain DUN1, active compounds read low 0.982 | locus YDL134C, strain PPH21, active compounds read low 1.01 | locus YDL185W, strain tfp1, active compounds read low 1.03 | locus YDL192W, strain arf1, active compounds read low 1.02 | locus YDR001C, strain nth1, active compounds read low 1.01 | locus YDR069C, strain doa4, active compounds read low 0.994 | locus YDR101C, strain arx1, active compounds read low 1.02 | locus YDR137W, strain rgp1, active compounds read low 1.05 | locus YDR150W, strain NUM1, active compounds read low 1 | locus YDR159W, strain sac3, active compounds read low 0.999 | locus YDR162C, strain NBP2, active compounds read low 1 | locus YDR195W, strain ref2 0.952 | locus YDR297W, strain sur2, active compounds read low 1 | locus YDR318W, strain mcm21, active compounds read low 1.02 | locus YDR334W, strain swr1, active compounds read low 0.998 | locus YDR335W, strain msn5, active compounds read low 0.994 | locus YDR388W, active compounds read low 1.02 | locus YDR392W, strain spt3, active compounds read low 1.01 | locus YDR502C, strain sam2, active compounds read low 1.01 | locus YEL003W, strain gim4, active compounds read low 1.02 | locus YEL037C, strain rad23, active compounds read low 1.01 | locus YEL061C, strain CIN8 (second series), active compounds read low 0.999 | locus YEL061C, strain CIN8, active compounds read low 1 | locus YER015W, strain faa2, active compounds read low 1 | locus YER016W, strain bim1, active compounds read low 1 | locus YER110C, active compounds read low 1.02 | locus YER111C, strain swi4, active compounds read low 0.993 | locus YER155C, strain BEM2 (second series), active compounds read low 0.989 | locus YER155C, strain BEM2, active compounds read low 1.01 | locus YER167W, strain BCK2, active compounds read low 1.02 | locus YFR010W, strain ubp6, active compounds read low 1 | locus YGL078C, strain dbp3, active compounds read low 1.02 | locus YGL086W, strain mad1, active compounds read low 1.01 | locus YGL167C, strain pmr1, active compounds read low 1 | locus YGL173C, strain kem1, active compounds read low 0.994 | locus YGL227W, strain vid30, active compounds read low 1 | locus YGL240W, strain doc1, active compounds read low 0.999 | locus YGL248W, strain PDE1, active compounds read low 1.02 | locus YGL253W, strain hxk2, active compounds read low 0.995 | locus YGR078C, strain PAC10, active compounds read low 1.02 | locus YGR135W, strain pre9, active compounds read low 1.03 | locus YGR229C, strain SMI1, active compounds read low 1.02 | locus YGR252W, strain gcn5, active compounds read low 1.04 | locus YHR013C, strain ard1, active compounds read low 0.997 | locus YHR027C, strain rpn1, active compounds read low 0.998 | locus YHR030C, strain SLT2, active compounds read low 1.01 | locus YHR079C, strain IRE1 (second series), active compounds read low 1.02 | locus YHR079C, strain IRE1, active compounds read low 1.02 | locus YHR094C, strain hxt1, active compounds read low 1.02 | locus YHR129C, strain ARP1, active compounds read low 1.01 | locus YHR142W, strain chs7, active compounds read low 1 | locus YHR200W, strain rpn10, active compounds read low 1.01 | locus YIL066C, strain RNR3, active compounds read low 1.03 | locus YIL073C, strain SPO22, active compounds read low 1.09 | locus YIL125W, strain kgd1, active compounds read low 1.02 | locus YIR030C, strain dcg1, active compounds read low 1.02 | locus YJL092W, strain hpr5, active compounds read low 0.999 | locus YJL095W, strain BCK1 (second series), active compounds read low 0.994 | locus YJL095W, strain BCK1, active compounds read low 1.02 and 1.03 | locus YJL115W, strain asf1, active compounds read low 0.991 | locus YJL129C, strain trk1, active compounds read low 0.998 | locus YJL134W, strain LCB3, active compounds read low 1.01 | locus YJL154C, strain vps35, active compounds read low 0.998 | locus YJL164C, strain tpk1, active compounds read low 1.01 | locus YJL166W, strain qcr8, active compounds read low 1.01 | locus YJL168C, strain set2, active compounds read low 1.02 | locus YJL187C, strain SWE1 (second series), active compounds read low 1.01 | locus YJL187C, strain SWE1, active compounds read low 1 | locus YJR043C, strain POL32, active compounds read low 1.01 | locus YJR066W, strain TOR1, active compounds read low 0.94
